# Numbering of substitutions follows the chain as printed.
# How the values were obtained:
# Test in all cases: yeast three-hybrid, YBZ-1, SC-Leu-His + 0.5 mM 3-AT, 4 days
# Settings in all cases: tags: N-Gal4 AD-HA kept; label: inside an RPR1-promoter hybrid RNA with tandem MS2 sites; ssRNA
# PUM1 PUF domain R1-RLT = PUM1 PUF domain R1-RLT (Homo sapiens, UniProt Q14671 828-1176, S863R;R864L;Q867T)
# In short: (§1)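 The interaction score is the log change in variant frequency from input to selection. Scores were computed in log2 with a pseudocount of 1 for absent variants, using Illumina sequencing of PCR-amplified repeat regions. The input came from four days on SC-Leu and the selection from four days on SC-Leu-His + 0.5 mM 3-AT. The cells were strain YBZ-1 (LexA–MS2 coat fusion, HIS3 reporter) co-expressing Pumilio-1 PUF domain libraries and matching RNA elements from a centromeric plasmid.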
# PUM1 PUF domain R5-ERC = PUM1 PUF domain R5-ERC (Homo sapiens, UniProt Q14671 828-1176, C1007E;Q1011C)
# Sequence of PUM1 PUF domain R5-ERC (Q14671 828-1176 C1007E/Q1011C): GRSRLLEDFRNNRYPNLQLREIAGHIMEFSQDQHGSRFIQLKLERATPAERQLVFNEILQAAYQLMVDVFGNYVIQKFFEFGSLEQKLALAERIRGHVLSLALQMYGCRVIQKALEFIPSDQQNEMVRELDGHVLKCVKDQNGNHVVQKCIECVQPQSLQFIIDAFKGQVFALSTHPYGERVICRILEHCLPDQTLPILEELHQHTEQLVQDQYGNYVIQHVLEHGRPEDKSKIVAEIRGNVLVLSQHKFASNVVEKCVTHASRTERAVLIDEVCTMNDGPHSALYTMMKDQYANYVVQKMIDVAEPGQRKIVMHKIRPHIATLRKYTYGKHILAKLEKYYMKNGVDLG
# In short: as §1
# PUM1 PUF domain R5-LHG = PUM1 PUF domain R5-LHG (Homo sapiens, UniProt Q14671 828-1176, C1007L;R1008H;Q1011G)
# Sequence of PUM1 PUF domain R5-LHG (Q14671 828-1176 C1007L/R1008H/Q1011G): as the sequence (Q14671 828-1176 C1007E/Q1011C) above, with E180L, R181H, C184G counted along it
# In short: as §1
# PUM1 PUF domain R5-KRD = PUM1 PUF domain R5-KRD (Homo sapiens, UniProt Q14671 828-1176, C1007K;Q1011D)
# Sequence of PUM1 PUF domain R5-KRD (Q14671 828-1176 C1007K/Q1011D): as the sequence (Q14671 828-1176 C1007E/Q1011C) above, with E180K, C184D counted along it
# In short: as §1
# PUM1 PUF domain R5-LWV = PUM1 PUF domain R5-LWV (Homo sapiens, UniProt Q14671 828-1176, C1007L;R1008W;Q1011V)
# Sequence of PUM1 PUF domain R5-LWV (Q14671 828-1176 C1007L/R1008W/Q1011V): as the sequence (Q14671 828-1176 C1007E/Q1011C) above, with E180L, R181W, C184V counted along it
# In short: as §1
# PUM1 PUF domain R5-DWV = PUM1 PUF domain R5-DWV (Homo sapiens, UniProt Q14671 828-1176, C1007D;R1008W;Q1011V)
# In short: as §1
# PUM1 PUF domain R2-ARP = PUM1 PUF domain R2-ARP (Homo sapiens, UniProt Q14671 828-1176, N899A;Y900R;Q903P)
# In short: as §1
# PUM1 PUF domain R7-TPG = PUM1 PUF domain R7-TPG (Homo sapiens, UniProt Q14671 828-1176, S1079T;N1080P;E1083G)
# Sequence of PUM1 PUF domain R7-TPG (Q14671 828-1176 S1079T/N1080P/E1083G): as the sequence (Q14671 828-1176 C1007E/Q1011C) above, with E180C, C184Q, S252T, N253P, E256G counted along it
# In short: as §1
# PUM1 PUF domain R7-GIV = PUM1 PUF domain R7-GIV (Homo sapiens, UniProt Q14671 828-1176, S1079G;N1080I;E1083V)
# Sequence of PUM1 PUF domain R7-GIV (Q14671 828-1176 S1079G/N1080I/E1083V): as the sequence (Q14671 828-1176 C1007E/Q1011C) above, with E180C, C184Q, S252G, N253I, E256V counted along it
# In short: as §1
# PUM1 PUF domain R7-QFY = PUM1 PUF domain R7-QFY (Homo sapiens, UniProt Q14671 828-1176, S1079Q;N1080F;E1083Y)
# In short: as §1
# PUM1 PUF domain R6-LYG = target: T1, PUM1 PUF domain R6-LYG (Homo sapiens, UniProt Q14671 828-1176, N1043L;Q1047G)
# T1 sequence: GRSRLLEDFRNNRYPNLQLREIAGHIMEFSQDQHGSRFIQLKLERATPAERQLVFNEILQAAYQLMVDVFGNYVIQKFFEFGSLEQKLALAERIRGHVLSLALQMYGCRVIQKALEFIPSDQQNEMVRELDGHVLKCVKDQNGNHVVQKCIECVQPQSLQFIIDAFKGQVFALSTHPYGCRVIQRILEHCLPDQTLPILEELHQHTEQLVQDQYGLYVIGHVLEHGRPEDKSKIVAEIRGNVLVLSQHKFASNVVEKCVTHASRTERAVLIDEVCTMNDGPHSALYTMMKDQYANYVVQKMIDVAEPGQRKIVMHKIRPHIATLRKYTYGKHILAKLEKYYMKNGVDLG
# In short: as §1
# PUM1 PUF domain R4-GCG = PUM1 PUF domain R4-GCG (Homo sapiens, UniProt Q14671 828-1176, N971G;H972C;Q975G)
# In short: as §1
# PUM1 PUF domain R5-AGR = PUM1 PUF domain R5-AGR (Homo sapiens, UniProt Q14671 828-1176, C1007A;R1008G;Q1011R)
# In short: as §1
# PUM1 PUF domain R3-FWG = PUM1 PUF domain R3-FWG (Homo sapiens, UniProt Q14671 828-1176, C935F;R936W;Q939G)
# In short: as §1
# PUM1 PUF domain R6-CFH = target: T2, PUM1 PUF domain R6-CFH (Homo sapiens, UniProt Q14671 828-1176, N1043C;Y1044F;Q1047H)
# T2 sequence: T1 sequence with L216C, Y217F, G220H
# In short: as §1
# PUM1 PUF domain R7-NRR = PUM1 PUF domain R7-NRR (Homo sapiens, UniProt Q14671 828-1176, S1079N;N1080R;E1083R)
# In short: as §1
# PUM1 PUF domain R1-KGN = PUM1 PUF domain R1-KGN (Homo sapiens, UniProt Q14671 828-1176, S863K;R864G;Q867N)
# In short: as §1
# PUM1 PUF domain R5-KTL = PUM1 PUF domain R5-KTL (Homo sapiens, UniProt Q14671 828-1176, C1007K;R1008T;Q1011L)
# Sequence of PUM1 PUF domain R5-KTL (Q14671 828-1176 C1007K/R1008T/Q1011L): as the sequence (Q14671 828-1176 C1007E/Q1011C) above, with E180K, R181T, C184L counted along it
# In short: as §1
# PUM1 PUF domain R5-KQV = PUM1 PUF domain R5-KQV (Homo sapiens, UniProt Q14671 828-1176, C1007K;R1008Q;Q1011V)
# Sequence of PUM1 PUF domain R5-KQV (Q14671 828-1176 C1007K/R1008Q/Q1011V): as the sequence (Q14671 828-1176 C1007E/Q1011C) above, with E180K, R181Q, C184V counted along it
# In short: as §1
# PUM1 PUF domain R3-RTF = PUM1 PUF domain R3-RTF (Homo sapiens, UniProt Q14671 828-1176, C935R;R936T;Q939F)
# Sequence of PUM1 PUF domain R3-RTF (Q14671 828-1176 C935R/R936T/Q939F): as the sequence (Q14671 828-1176 C1007E/Q1011C) above, with C108R, R109T, Q112F, E180C, C184Q counted along it
# In short: as §1
# Sequence of PUM1 PUF domain R1-RLT (Q14671 828-1176 S863R/R864L/Q867T): as the sequence (Q14671 828-1176 C1007E/Q1011C) above, with S36R, R37L, Q40T, E180C, C184Q counted along it
sequence,measurement,setting,value
GGCUAGAACUAGUGGAUCCCCCGGCGCCCGGCGGCUCGAGCCCGGGUAAGUGUAAAUCGUCUGCAUGCCGCCGGGCGCCAUGCCUGCAGGUCGACUCUAGAAAACAUG,binding signal,PUM1 PUF domain R1-RLT,4.76 log2 enrichment (interaction score)
GGCUAGAACUAGUGGAUCCCCCGGCGCCCGGCGGCUCGAGCCCGGGUAAGUGUGAAUAGUCUGCAUGCCGCCGGGCGCCAUGCCUGCAGGUCGACUCUAGAAAACAUG,binding signal,PUM1 PUF domain R5-ERC,3.21 log2 enrichment (interaction score)
same,binding signal,PUM1 PUF domain R5-LHG,4.33 log2 enrichment (interaction score)
same,binding signal,PUM1 PUF domain R5-KRD,1.06 log2 enrichment (interaction score)
same,binding signal,PUM1 PUF domain R5-LWV,1.82 log2 enrichment (interaction score)
same,binding signal,PUM1 PUF domain R5-DWV,3.79 log2 enrichment (interaction score)
GGCUAGAACUAGUGGAUCCCCCGGCGCCCGGCGGCUCGAGCCCGGGUAAGUGUAAAAAGUCUGCAUGCCGCCGGGCGCCAUGCCUGCAGGUCGACUCUAGAAAACAUG,binding signal,PUM1 PUF domain R2-ARP,4.42 log2 enrichment (interaction score)
GGCUAGAACUAGUGGAUCCCCCGGCGCCCGGCGGCUCGAGCCCGGGUAAGUUUAAAUAGUCUGCAUGCCGCCGGGCGCCAUGCCUGCAGGUCGACUCUAGAAAACAUG,binding signal,PUM1 PUF domain R7-TPG,4.42 log2 enrichment (interaction score)
same,binding signal,PUM1 PUF domain R7-GIV,2.42 log2 enrichment (interaction score)
same,binding signal,PUM1 PUF domain R7-QFY,2.24 log2 enrichment (interaction score)
GGCUAGAACUAGUGGAUCCCCCGGCGCCCGGCGGCUCGAGCCCGGGUAAGUGUAAAUAGUCUGCAUGCCGCCGGGCGCCAUGCCUGCAGGUCGACUCUAGAAAACAUG,binding signal,PUM1 PUF domain R5-ERC,2.93 log2 enrichment (interaction score)
same,binding signal,PUM1 PUF domain R5-LHG,2.63 log2 enrichment (interaction score)
same,binding signal,PUM1 PUF domain R6-LYG,4.49 log2 enrichment (interaction score)
same,binding signal,PUM1 PUF domain R5-DWV,2.8 log2 enrichment (interaction score)
same,binding signal,PUM1 PUF domain R4-GCG,2.71 log2 enrichment (interaction score)
same,binding signal,PUM1 PUF domain R5-AGR,0.53 log2 enrichment (interaction score)
same,binding signal,PUM1 PUF domain R7-QFY,4.21 log2 enrichment (interaction score)
same,binding signal,PUM1 PUF domain R3-FWG,4.7 log2 enrichment (interaction score)
same,binding signal,PUM1 PUF domain R6-CFH,2.76 log2 enrichment (interaction score)
GGCUAGAACUAGUGGAUCCCCCGGCGCCCGGCGGCUCGAGCCCGGGUAAGUCUAAAUAGUCUGCAUGCCGCCGGGCGCCAUGCCUGCAGGUCGACUCUAGAAAACAUG,binding signal,PUM1 PUF domain R7-NRR,4.05 log2 enrichment (interaction score)
GGCUAGAACUAGUGGAUCCCCCGGCGCCCGGCGGCUCGAGCCCGGGUAAGUGUAAAUUGUCUGCAUGCCGCCGGGCGCCAUGCCUGCAGGUCGACUCUAGAAAACAUG,binding signal,PUM1 PUF domain R1-RLT,4.16 log2 enrichment (interaction score)
same,binding signal,PUM1 PUF domain R1-KGN,4.31 log2 enrichment (interaction score)
GGCUAGAACUAGUGGAUCCCCCGGCGCCCGGCGGCUCGAGCCCGGGUAAGUGUCAAUAGUCUGCAUGCCGCCGGGCGCCAUGCCUGCAGGUCGACUCUAGAAAACAUG,binding signal,PUM1 PUF domain R5-ERC,1.33 log2 enrichment (interaction score)
same,binding signal,PUM1 PUF domain R5-KTL,2.84 log2 enrichment (interaction score)
same,binding signal,PUM1 PUF domain R5-LHG,1.75 log2 enrichment (interaction score)
same,binding signal,PUM1 PUF domain R5-KRD,6.86 log2 enrichment (interaction score)
same,binding signal,PUM1 PUF domain R5-KQV,5.39 log2 enrichment (interaction score)
same,binding signal,PUM1 PUF domain R5-AGR,3.47 log2 enrichment (interaction score)
GGCUAGAACUAGUGGAUCCCCCGGCGCCCGGCGGCUCGAGCCCGGGUAAGUGUAAAUGGUCUGCAUGCCGCCGGGCGCCAUGCCUGCAGGUCGACUCUAGAAAACAUG,binding signal,PUM1 PUF domain R1-RLT,3.03 log2 enrichment (interaction score)
GGCUAGAACUAGUGGAUCCCCCGGCGCCCGGCGGCUCGAGCCCGGGUAAGUGUAAUUAGUCUGCAUGCCGCCGGGCGCCAUGCCUGCAGGUCGACUCUAGAAAACAUG,binding signal,PUM1 PUF domain R3-RTF,2.83 log2 enrichment (interaction score)
same,binding signal,PUM1 PUF domain R3-FWG,4.85 log2 enrichment (interaction score)
GGCUAGAACUAGUGGAUCCCCCGGCGCCCGGCGGCUCGAGCCCGGGUAAGUGAAAAUAGUCUGCAUGCCGCCGGGCGCCAUGCCUGCAGGUCGACUCUAGAAAACAUG,binding signal,PUM1 PUF domain R6-CFH,4.34 log2 enrichment (interaction score)
GGCUAGAACUAGUGGAUCCCCCGGCGCCCGGCGGCUCGAGCCCGGGUAAGUGUACAUAGUCUGCAUGCCGCCGGGCGCCAUGCCUGCAGGUCGACUCUAGAAAACAUG,binding signal,PUM1 PUF domain R4-GCG,1.07 log2 enrichment (interaction score)
GGCUAGAACUAGUGGAUCCCCCGGCGCCCGGCGGCUCGAGCCCGGGUAAGUGUUAAUAGUCUGCAUGCCGCCGGGCGCCAUGCCUGCAGGUCGACUCUAGAAAACAUG,binding signal,PUM1 PUF domain R5-KTL,1.72 log2 enrichment (interaction score)
same,binding signal,PUM1 PUF domain R5-KRD,4.94 log2 enrichment (interaction score)
same,binding signal,PUM1 PUF domain R5-KQV,2.42 log2 enrichment (interaction score)
same,binding signal,PUM1 PUF domain R5-LWV,2.42 log2 enrichment (interaction score)
same,binding signal,PUM1 PUF domain R5-AGR,0.84 log2 enrichment (interaction score)
GGCUAGAACUAGUGGAUCCCCCGGCGCCCGGCGGCUCGAGCCCGGGUAAGUGUAAGUAGUCUGCAUGCCGCCGGGCGCCAUGCCUGCAGGUCGACUCUAGAAAACAUG,binding signal,PUM1 PUF domain R3-FWG,7.02 log2 enrichment (interaction score)
GGCUAGAACUAGUGGAUCCCCCGGCGCCCGGCGGCUCGAGCCCGGGUAAGUGUAUAUAGUCUGCAUGCCGCCGGGCGCCAUGCCUGCAGGUCGACUCUAGAAAACAUG,binding signal,PUM1 PUF domain R4-GCG,2.61 log2 enrichment (interaction score)

# From article PMC8384837, “Expanding the binding specificity for RNA recognition by a PUF domain”
